# PubChem BioAssay (NCI)
# Compounds without any hit were thinned out: in the full panel of roughly 83,000, 20% have a hit.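 Activity criterion: percent growth below 10, measured after cells in 96-well plates were exposed to a single compound concentration for 48 hours.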 Unmarked numbers belong to inactive results. Active and inactive are the calls of the source.
# Tested on: NCI-H522 lung
# Test: NCI-60 one-dose screen, 48 h (100 = growth as untreated, 0 = no growth, -100 = all killed)
# Conditions: 10 µM unless noted
row,SMILES,growth
1,COc1cccc2cc(-c3nc(C4CCC(C(=O)O)CC4)n4ncnc(N)c34)[nH]c12 (stereo not drawn),-1.72% (active)
2,CNC(=O)c1cc(Oc2ccc3nc(NC(=O)Nc4ccc(Cl)c(C(F)(F)F)c4)sc3c2)ccn1,17.1%
3,C[C@@H](Oc1cc(-n2cnc3ccc(CN4CCN(C)CC4)cc32)sc1C(N)=O)c1ccccc1C(F)(F)F,-13.5% (active)
4,Oc1ccc(C(c2ccc(O)cc2)C(Cl)(Cl)Cl)cc1,83.2%
5,C[C@H](NC(=O)c1c(N)nn2cccnc12)c1cc2cccc(C#Cc3cnn(C)c3)c2c(=O)n1-c1ccccc1,14.1%
6,COc1cc(CCc2cc(NC(=O)c3ccc(N4C[C@@H](C)N[C@@H](C)C4)cc3)n[nH]2)cc(OC)c1,40.4%
7,CNC(=O)CN1CCC(Oc2cc3c(Nc4cccc(Cl)c4F)ncnc3cc2OC)CC1,5.87% (active)
8,Cc1oc2c(C(=O)N/N=C\c3ccc(O)cc3O)c[nH]c2c1C,16.1%
9,CCCCCc1ccc(C)cc1OC(=O)CCl,103%
10,COc1cc2ncnc(Oc3cccc(NC(=O)Nc4cc(C(C)(C)C(F)(F)F)on4)c3)c2cc1OC,0.301% (active)
11,COc1cc(Nc2ncc3c(n2)-c2ccc(Cl)cc2C(c2c(F)cccc2OC)=NC3)ccc1C(=O)O,53.5%
12,CC[C@H](Nc1ncnc2nc[nH]c12)c1nc2cccc(F)c2c(=O)n1-c1ccccc1,22.4%
13,CN1CCN(CCOc2cc(OC3CCOCC3)c3c(Nc4c(Cl)ccc5c4OCO5)ncnc3c2)CC1,11.5%
